Assay results taken from PubChem BioAssay (NCATS).
Several values for one entry are separate records, joined by “and”; a condition that tells them apart may be missing. Equal entries are not always repeated. Records with an inconclusive call do not appear. Entries that show only a call come without a potency. Activity calls are given as the source filed them. Calls come from the whole dose curve; as a rule, active = well fitted curve in the direction sought with a large enough effect; inconclusive = small, poorly fitted or top-dose-only effect, or another doubt; inactive = no such curve, though single readings can be large; an effect the other way counts as inactive or inconclusive.

Legend:
[1] = molecular target: Cellular tumor antigen p53 (Homo sapiens) (UniProt P04637); assay: Primary qHTS for small molecule compounds that upregulate eGFP-tagged delta133p53alpha (in N-terminal) cells. (AID 2060322); conditions: NCI-H358 eGFP-delta133p53alpha fluorescence, 24 h; activation: active compounds read high; note: nearly all actives have a fitted effect of over 75% in size; note: potency is the fitted concentration of half-maximal effect;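 for activation: cells pre-induced with doxycycline then dosed without doxycycline; series mostly up to about 56 µM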
Procedure, shortened: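 NCI-H358 cells pre-induced 24 h with 10 ng/ml doxycycline for eGFP-delta133p53alpha, plated dox-free and exposed 24 h at 37C to titrated compounds. Fixed, Hoechst-stained; gated GFP peak intensity by laser scanning cytometry, normalized to DMSO (0%) and 57.5 uM 5-azacytidine (100%).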

[2] = molecular target: Aldehyde dehydrogenase, mitochondrial (Homo sapiens) (UniProt P05091); assay: qHTS for Inhibitors of the Aldehyde Dehydrogenase Family (ALDH2) Primary screen (AID 2061308); note: nearly all actives have a fitted effect of over 55% in size
[3] = molecular target: Retinaldehyde dehydrogenase 3 (Homo sapiens) (UniProt P47895); assay: qHTS for Inhibitors of the Aldehyde Dehydrogenase Family (ALDH1A3) Primary screen (AID 2061315)

Chain of Cellular tumor antigen p53 (Homo sapiens) (P04637 whole entry, looked up): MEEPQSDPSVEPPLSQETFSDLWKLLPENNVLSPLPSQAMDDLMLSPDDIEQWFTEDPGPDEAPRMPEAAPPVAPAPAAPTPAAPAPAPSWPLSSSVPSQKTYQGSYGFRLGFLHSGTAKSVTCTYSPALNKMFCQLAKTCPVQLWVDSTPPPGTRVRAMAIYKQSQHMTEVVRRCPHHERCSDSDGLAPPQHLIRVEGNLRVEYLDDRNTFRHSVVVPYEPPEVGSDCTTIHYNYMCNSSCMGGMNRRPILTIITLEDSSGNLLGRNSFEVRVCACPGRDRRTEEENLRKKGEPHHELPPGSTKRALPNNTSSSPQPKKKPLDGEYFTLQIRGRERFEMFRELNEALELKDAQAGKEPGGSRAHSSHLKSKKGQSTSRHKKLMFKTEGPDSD

SMILES | activation [1] | Potency [2] | Potency [3] | Potency [1] | activity change, negative = inhibition [2] | activity change, negative = inhibition [3]
CC(=O)OC1C(O)CC2(C)C(CCC(C)C23Cc2c(O)cc(CO)c(C=O)c2O3)C1(C)C (stereo not given) | 6.87% (inactive) | inactive | inactive |  |  | 
O=C(NCc1ccccc1-c1ccccc1C(=O)NCCc1ccccn1)OCc1ccccc1 | 1% (inactive) | inactive | inactive |  |  | 
O=C(/C=C/c1ccccc1)OC[C@]12O[C@H]1[C@@H](O)[C@@H]1C=CO[C@@H](O[C@@H]3O[C@H](CO)[C@@H](O)[C@H](O)[C@H]3O)[C@@H]12 | 7.14% (inactive) | inactive | inactive |  |  | 
C=C1CCC2C(C)(C)C(O)CCC2(C)C1CCC(C)CCO (stereo not given) | 6.25% (inactive) | inactive | inactive |  |  | 
C=C1C(OC(C)=O)C(=O)C2C(C)(C)C(O)CCC2(C)C1CC(OC(C)=O)/C(C)=C/COC(C)=O (stereo not given) | -14.5% (inactive) | inactive | inactive |  |  | 
COc1cc(/C=C/C(=O)OC2[C@H](O)CC(O)(C(=O)O)C[C@H]2O)ccc1O (stereo not given in full) | 7.63% (inactive) | inactive | inactive |  |  | 
C/C(=C\CCC(C)CCO)C(=O)OC[C@H]1O[C@@H](O[C@@H]2OC=C(C(=O)O)[C@H]3CC[C@](C)(O)[C@@H]23)C(O)[C@@H](O)C1O (stereo not given in full) | -20.5% (inactive) | inactive | inactive |  |  | 
C[C@]12CCC[C@](C)(C(=O)O)C1CCC13C=C(CO)C(CCC12)C3 (stereo not given in full) | -24.4% (inactive) | inactive | inactive |  |  | 
COC(=O)/C=C/c1ccc(O[C@@H]2O[C@H](CO)[C@@H](O)[C@H](O)[C@H]2O)cc1 | -8.04% (inactive) | inactive | inactive |  |  | 
CCCC(=O)C1(c2ccccc2)CCN(C(=O)[C@@H](Cc2ccc(OC)cc2)NC(=O)[C@@H](N)Cc2cncn2C)CC1 | 4.3% (inactive) | inactive | inactive |  |  | 
CC1(C)CC[C@@]2(C(=O)O[C@@H]3O[C@H](CO)[C@@H](O)[C@H](O)[C@H]3O)C(C1)C1=CCC3[C@@]4(C)CC[C@@H](O[C@@H]5O[C@H](C(=O)O)[C@@H](O[C@@H]6OC[C@@H](O)[C@H](O)[C@H]6O)[C@H](O[C@@H]6OC[C@](O)(CO)[C@H]6O)[C@H]5O)C(C)(C)C4CC[C@@]3(C)[C@]1(C)C[C@H]2O (stereo not given in full) | -19.8% (inactive) | inactive | inactive |  |  | 
CCC(C)(OC(C)=O)C(=O)O[C@H]1[C@H](OC(C)=O)[C@]2(CO)[C@H](O)[C@H](O)[C@]3(C)C(=CCC4[C@@]5(C)CC[C@H](O[C@@H]6O[C@H](C(=O)O)[C@@H](O)[C@H](O[C@@H]7OC[C@H](O)[C@H](O[C@@H]8OC[C@H](O)[C@H](O)[C@H]8O)[C@H]7O)[C@H]6O[C@@H]6O[C@H](CO)[C@@H](O)[C@H](O)[C@H]6O)C(C)(C)C5CC[C@]43C)[C@@H]2CC1(C)C (stereo not given in full) |  |  |  | 3.2 µM (active) | -13.5% [at 11.2 µM] (inactive) | 11.4% [at 11.2 µM] (inactive)
CC(=O)OC1[C@H]2[C@@H](C[C@@H](C)[C@@H]3C=CC(=O)[C@@]13C)OC(=O)[C@@H]2C (stereo not given in full) |  | inactive | inactive | 21.3 µM (active) |  | 
C[C@H](O)C(O)(C(=O)OCc1ccccc1NC(=O)CCC(N)C(=O)O)[C@H](C)O (stereo not given in full) | -24.4% (inactive) | inactive | inactive |  |  | 
COc1cc(C(C)=O)ccc1O[C@@H]1O[C@H](CO)[C@@H](O)[C@H](O)[C@H]1O | -7.63% (inactive) | inactive | inactive |  |  | 
CC(C)CC1NC(=O)C(C)NC(=O)C(CC(C)C)OC(=O)CCCNC1=O (stereo not given) | -2.68% (inactive) | inactive | inactive |  |  | 
COC1=CC(=O)C=C(C)C12Oc1c(Cl)c(OC)cc(OC)c1C2=O (stereo not given) | 1.53% (inactive) | inactive | inactive |  |  | 
Cc1sc(C)c(C(=O)NC2(c3ccc(C(=O)O)cc3)CC2)c1Cc1ccc(C(F)(F)F)cc1 | -4.77% (inactive) | inactive | inactive |  |  | 
Nc1ncnc2c1ncn2[C@H]1O[C@@H](C(=O)N2CCN(CC(=O)Nc3cccc4c3CNC4=O)CC2)[C@H](O)[C@@H]1O | -24.3% (inactive) | inactive | inactive |  |  | 
C/C=C/C=C/C=C/C(=O)OC1C=C(C=O)C(O)(C(=O)O)C2(C)CCCC(C)(C)C12 (stereo not given) | -9.92% (inactive) | inactive | inactive |  |  | 
COC(=O)C1=COC(OC2OC(CO)C(O)C(O)C2O)C2C1CC(OC(=O)C(O)CC(=O)O)C2C (stereo not given) | 10.7% (inactive) | inactive | inactive |  |  | 
CC(=O)OC[C@]1(O)[C@H]2[C@H](OC(=O)CC(C)C)OC=C(CO[C@@H]3O[C@H](CO)[C@@H](O)[C@H](O)[C@H]3O)[C@H]2C[C@@H]1O | -1.79% (inactive) | inactive | inactive |  |  | 
C/C=C(\C)C(=O)OCC1OC(OC2OC(COC(=O)/C(C)=C/C)C(OC3OC(CO)C(OC(=O)/C(C)=C/C)C(OC(=O)/C(C)=C/C)C3O)C(O)C2O)C(O)C(O)C1OC1OC(CO)C(OC(=O)/C(C)=C/C)C(OC(=O)/C(C)=C/C)C1O (stereo not given) | -19.8% (inactive) | inactive | inactive |  |  | 

SMILES | activation [1] | Potency [2] | Potency [3] | Potency [1] | activity change, negative = inhibition [2] | activity change, negative = inhibition [3]
COC(=O)CCSCc1ccc(-c2onc(C)c2NC(=O)OC(C)c2ccccc2Cl)cc1 (stereo not given) | -5.25% (inactive) | inactive | inactive |  |  | 
CCOc1cn(-c2ccc(F)cc2C)nc1C(=O)Nc1ccc(Oc2ccnc3cc(OC)c(OC)cc23)c(F)c1 | 12.5% (inactive) | inactive | inactive |  |  | 
CN1[C@@H]2CC[C@H]1CC(OC(=O)c1c[nH]c3ccccc13)C2 (stereo not given in full) | -6.21% (inactive) and -7.16% (inactive) | inactive | inactive |  |  | 
CC1(C)CC[C@]2(C(=O)O)CC[C@]3(C)C(=CCC4[C@@]5(C)CC[C@H](O[C@@H]6O[C@H](C(=O)O)[C@@H](O)[C@H](O)[C@H]6O)C(C)(C)C5CC[C@]43C)C2C1 (stereo not given in full) | 11.5% (inactive) | inactive | inactive |  |  | 
C[C@@H]1O[C@@H](O[C@H]2[C@H](O[C@H]3[C@H](O[C@H]4CC[C@@]5(C)C(CC[C@]6(C)C5CC=C5[C@@H]7CC(C)(C)CC[C@]7(C(=O)O[C@@H]7O[C@H](CO)[C@@H](O[C@@H]8O[C@@H](C)[C@H](O)[C@@H](O)[C@H]8O)[C@H](O)[C@H]7O)CC[C@]56C)C4(C)C)OC[C@H](O)[C@@H]3O)O[C@H](CO)[C@@H](O)[C@@H]2O)[C@H](O)[C@H](O)[C@H]1O (stereo not given in full) | 7.14% (inactive) |  |  |  | 3.25% [at 11.2 µM] (inactive) | -3.58% [at 11.2 µM] (inactive)
NC(=O)c1cnc(NCCc2ccc(O)c(Cl)c2)nc1NCc1ccccc1 |  | inactive | inactive | 9.53 µM (active) |  | 
COC(=O)C1=CO[C@@H](O[C@@H]2O[C@H](CO[C@@H]3O[C@H](CO)[C@@H](O)[C@H](O)[C@H]3O)[C@@H](O)[C@H](O)[C@H]2O)[C@@H]2C(CO)=CC[C@H]12 | 8.4% (inactive) | inactive | inactive |  |  | 
CC1CCC23COC(=O)C2=CC(O)CC3C1(C)CCC1=CC(=O)OC1O (stereo not given) | 0.763% (inactive) | inactive | inactive |  |  | 
COc1ccc(S(=O)(=O)n2cnc3cc(C)c(C)cc32)cc1 | -3.67% (inactive) | inactive | inactive |  |  | 
C[C@@H]1O[C@@H](O[C@H]2[C@H](OC(=O)[C@]34CCC(C)(C)C[C@H]3C3=CCC5[C@@]6(C)C[C@H](O)[C@H](O[C@@H]7O[C@H](C(=O)O)[C@@H](O)[C@H](O)[C@H]7O)[C@@](C)(CO)C6[C@H](O)C[C@@]5(C)[C@]3(C)C[C@H]4O)O[C@@H](CO)[C@@H]2O)[C@H](O)[C@H](O)[C@H]1O[C@@H]1OC[C@@H](O)[C@H](O[C@H]2OC[C@](O)(CO)[C@H]2O)[C@H]1O (stereo not given in full) | 21.4% (inactive) |  |  |  | 4.26% [at 11.2 µM] (inactive) | 16.1% [at 11.2 µM] (inactive)
CC(NC(=O)c1ccccc1N)C(=O)O (stereo not given) | -20.6% (inactive) | inactive | inactive |  |  | 
NC(=O)C1=CC2C3C=CC2C(OC3=O)O1 (stereo not given) | 27.5% (inactive) | inactive | inactive |  |  | 
COC(=O)CCc1cc2ccoc2c(OC)c1O[C@@H]1O[C@H](CO)[C@@H](O)[C@H](O)[C@H]1O | -27.7% (inactive) | inactive | inactive |  |  | 
C=C(CCO)C(=O)OCC1OCC(OC(=O)C(=C)CCO[C@@H]2O[C@H](COC(=O)C(=C)CCO[C@@H]3O[C@H](CO)[C@@H](O)[C@H](O)[C@H]3O)[C@@H](O)[C@H](O)[C@H]2O)C(O)C1O (stereo not given in full) | 11.5% (inactive) | inactive | inactive |  |  | 
CC1=C2C(O)C(=O)OC(c3ccoc3)C2(C)CCC1O (stereo not given) | -16% (inactive) | inactive | inactive |  |  | 
COc1ccc2c(c1)OC[C@]1(O)c3cc4c(cc3O[C@H]21)OCO4 | -2.68% (inactive) | inactive | inactive |  |  | 
C[C@@H]1CC2OC(=O)C3=C2C(CCC3O)[C@@]12C[C@@H](c1ccoc1)OC2=O (stereo not given in full) | -8.4% (inactive) | inactive | inactive |  |  | 
CC1CCC2C(C(=O)O)=CC3C(O)C(C)(C)CC123 (stereo not given) | -0.763% (inactive) | inactive | inactive |  |  | 
CC(O)/C=C/C1(O)C(C)C(O)C(O[C@@H]2O[C@H](CO)[C@@H](O)[C@H](O)[C@H]2O)CC1(C)C (stereo not given in full) | -14.3% (inactive) | inactive | inactive |  |  | 
CC(C)=CC/C=C(/C)[C@H]1CC[C@]2(C)[C@@H]1[C@H](O)CC1[C@@]3(C)CC[C@H](O)C(C)(C)[C@@H]3[C@@H](O[C@@H]3O[C@H](CO)[C@@H](O)[C@H](O)[C@H]3O[C@@H]3O[C@@H](C)[C@H](O)[C@@H](O)[C@H]3O)C[C@]12C (stereo not given in full) | -7.63% (inactive) | inactive | inactive |  |  | 
CC1C2=CC(=O)OC2(O)CC2C1C(OC(=O)c1ccccc1)C(OC(=O)c1ccccc1)C1(O)C2(C)CCC(O)C1(C)C(=O)O (stereo not given) | 26.7% (inactive) | inactive | inactive |  |  | 
COc1cc2c(cc1O)CC(O)(CO)C(CO)C2c1ccc(OC2OC(CO)C(O)C(O)C2O)c(OC)c1 (stereo not given) | -31.3% (inactive) | inactive | inactive |  |  | 
